In PubChem BioAssay (NCI) one finds growth data, which are given here for nine compounds.

Test systems include SR leukemia; RPMI-8226 leukemia; OVCAR-8 ovarian; OVCAR-5 ovarian; OVCAR-4 ovarian; SK-OV-3 ovarian; IGROV1 ovarian; OVCAR-3 ovarian; HS 578T breast; NCI/ADR-RES ovarian; T-47D breast; BT-549 breast; MDA-MB-435 melanoma; SW-620 colon; MCF7 breast; HCT-116 colon; HCC-2998 colon; KM12 colon.
Common to all, as to assay: NCI-60 one-dose screen, 48 h (100 = growth as untreated, 0 = no growth, -100 = all killed)
Common to all, as to settings: 10 µM unless noted

About 83,000 compounds went through this panel and 20% of them were active in at least one assay; those are over-represented in the sample as a whole.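 Cells were grown in 96-well plates and exposed to the test compound at a single concentration for 48 hours; results are reported as percent growth, with values below 10 considered active.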 Values without a mark were called inactive. Calls of active or inactive are those of the source.

As for `COC(=O)N[C@H]1CCc2c(Cl)c(OC)c(OC)c(OC)c2-c2ccc(SC)c(=O)cc21`, the growth was 2.15% (active) in the assay on SR leukemia; -5.28% (active) in the assay with RPMI-8226 leukemia; 15.4% in the assay with OVCAR-8 ovarian; 38.5% in the assay with OVCAR-5 ovarian; 39.5% in the assay on OVCAR-4 ovarian; 40.3% in the assay on SK-OV-3 ovarian. Also, the growth in the assay with IGROV1 ovarian is 9.16% (active); in the assay with OVCAR-3 ovarian, -46.2% (active); with HS 578T breast, 9.58% (active); with NCI/ADR-RES ovarian it was 7.43% (active); with T-47D breast, 40.4%; in the assay on BT-549 breast it was -4.69% (active). In addition, the growth is -49.9% (active) in the assay on MDA-MB-435 melanoma; 16.1% in the assay on SW-620 colon; 10.8% with MCF7 breast; 0.452% (active) in the assay on HCT-116 colon; 21.5% in the assay on HCC-2998 colon; 1.72% (active) in the assay with KM12 colon.
For the compound `COc1ccc(CC(C)=C(c2ccc(OCCN3CCCCCC3)cc2)c2ccc(OCCN3CCCCCC3)cc2)cc1`, the growth was -32.2% (active) in the assay on SR leukemia; -57.9% (active) in the assay with RPMI-8226 leukemia; -78.1% (active) in the assay with OVCAR-8 ovarian; -95.9% (active) in the assay with OVCAR-5 ovarian; -83.9% (active) with OVCAR-4 ovarian; -90.1% (active) in the assay on SK-OV-3 ovarian. Also, the growth with IGROV1 ovarian is -77.8% (active); with OVCAR-3 ovarian it was -89.2% (active); in the assay on HS 578T breast, -61% (active); in the assay on NCI/ADR-RES ovarian, -90.3% (active); in the assay with T-47D breast, -73.3% (active); in the assay with BT-549 breast, -75.9% (active). Besides, the growth in the assay with MDA-MB-435 melanoma is -98.2% (active); in the assay on SW-620 colon it was -90.5% (active); in the assay on MCF7 breast it was -90.2% (active); in the assay on HCT-116 colon, -55.1% (active); in the assay with HCC-2998 colon it was -91.8% (active); in the assay on KM12 colon, -97.4% (active).
On to `O=C(Nc1cccc(C(=O)N2CCc3ccc(Cl)cc32)c1)c1ccco1`, for which the growth is 20.4% with SR leukemia; 34.6% in the assay on RPMI-8226 leukemia; 51.5% in the assay on OVCAR-8 ovarian; 70.7% in the assay on OVCAR-5 ovarian; 70.5% with OVCAR-4 ovarian; 82.6% in the assay with SK-OV-3 ovarian. The growth is 31.1% in the assay on IGROV1 ovarian; 18.2% in the assay with OVCAR-3 ovarian; 28.9% in the assay with HS 578T breast; 24.2% with NCI/ADR-RES ovarian; 33.6% in the assay on T-47D breast; 37.2% with BT-549 breast. For the same compound, the growth in the assay on MDA-MB-435 melanoma is -2.72% (active); in the assay with SW-620 colon, 29.8%; in the assay on MCF7 breast, 21.6%; in the assay on HCT-116 colon it was 18.9%; in the assay on HCC-2998 colon, 68%; in the assay on KM12 colon, 33.6%.
Consider `CNC(=O)c1cc(Cn2nc(C)c(NC(=O)Nc3ccc(Cl)c(C(F)(F)F)c3)c2C)ccn1`, for which the growth in the assay with SR leukemia is 91.9%; in the assay with RPMI-8226 leukemia, 94.9%; in the assay on OVCAR-8 ovarian, 97%; in the assay with OVCAR-5 ovarian it was 99.7%; in the assay on OVCAR-4 ovarian it was 87.1%; with SK-OV-3 ovarian, 95.2%. Further, the growth in the assay with IGROV1 ovarian was 109%; in the assay with OVCAR-3 ovarian it was 109%; with HS 578T breast, 97.1%; in the assay with NCI/ADR-RES ovarian it was 98.8%; with T-47D breast, 85%; with BT-549 breast it was 98.6%. The growth in the assay on MDA-MB-435 melanoma is 100%; in the assay with SW-620 colon, 111%; in the assay with MCF7 breast, 93.8%; in the assay with HCT-116 colon it was 86.7%; in the assay on HCC-2998 colon, 105%; in the assay with KM12 colon, 106%.
Turning to `O=C1Nc2cc(-c3ccc(NC(=O)C4CC4)cc3)ccc2/C1=C/c1ccc[nH]1`, the growth in the assay with SR leukemia was 44.8%; in the assay with RPMI-8226 leukemia it was 93.6%; in the assay on OVCAR-8 ovarian, 110%; in the assay with OVCAR-5 ovarian, 98%; in the assay with OVCAR-4 ovarian it was 73.4%; in the assay on SK-OV-3 ovarian, 105%. Moreover, the growth with IGROV1 ovarian was 99.2%; in the assay with OVCAR-3 ovarian, 110%; in the assay on HS 578T breast, 110%; in the assay on NCI/ADR-RES ovarian it was 106%; with T-47D breast, 21.7%; in the assay with BT-549 breast it was 104%. Moreover, the growth was 99.9% in the assay on MDA-MB-435 melanoma; 113% in the assay with SW-620 colon; 12.8% with MCF7 breast; 104% in the assay with HCT-116 colon; 111% in the assay with HCC-2998 colon; 39.8% with KM12 colon.
For `COc1cc2nc(-c3ccc(Cl)cc3)cc(OCCCN3CCC(O)CC3)c2cc1OC`, the growth with SR leukemia was 15.9%; in the assay on RPMI-8226 leukemia it was 23.2%; with OVCAR-8 ovarian it was 42.9%; in the assay on OVCAR-5 ovarian, 45.8%; in the assay on OVCAR-4 ovarian, 68.7%; with SK-OV-3 ovarian, 74.3%. Further, the growth in the assay on IGROV1 ovarian was 33.2%; with OVCAR-3 ovarian, 71.7%; in the assay with HS 578T breast, 66.9%; in the assay with NCI/ADR-RES ovarian it was 44.6%; with T-47D breast, 44.3%; in the assay with BT-549 breast, 34.9%. Moreover, the growth in the assay with MDA-MB-435 melanoma was -10.7% (active); with SW-620 colon it was 51.2%; in the assay with MCF7 breast, 48.9%; with HCT-116 colon, 17.9%; in the assay with HCC-2998 colon, 69.9%; in the assay on KM12 colon, 37.2%.
As to `O=[N+]([O-])CC(c1ccccc1F)c1c[nH]c2ccccc12` (configuration not stated), the growth in the assay on SR leukemia is 30.2%; in the assay with RPMI-8226 leukemia it was 76%; with OVCAR-8 ovarian it was 78%; with OVCAR-5 ovarian, 96%; with OVCAR-4 ovarian, 97.3%; in the assay with SK-OV-3 ovarian it was 119%. Also, the growth was 68.6% with IGROV1 ovarian; 77.9% with OVCAR-3 ovarian; 77.2% in the assay with HS 578T breast; 48.2% in the assay with NCI/ADR-RES ovarian; 59.4% in the assay with T-47D breast; 73.8% in the assay with BT-549 breast. Moreover, the growth is 3.66% (active) with MDA-MB-435 melanoma; 39% with SW-620 colon; 54.3% in the assay with MCF7 breast; 65.2% in the assay with HCT-116 colon; 80.6% in the assay on HCC-2998 colon; 59.5% with KM12 colon.
With `O=C(CCN1CCCC1)Nc1ccc2c(NCCCCc3ccccc3)c3ccccc3nc2c1`, the growth in the assay on SR leukemia is -29% (active); with RPMI-8226 leukemia, -42.7% (active); in the assay with OVCAR-8 ovarian, 1.13% (active); with OVCAR-5 ovarian, 7.16% (active); in the assay on OVCAR-4 ovarian, -74.6% (active); in the assay with SK-OV-3 ovarian it was 53.9%. Further, the growth was -18.1% (active) in the assay on IGROV1 ovarian; -82.6% (active) with OVCAR-3 ovarian; -9.34% (active) in the assay on HS 578T breast; 80.8% in the assay with NCI/ADR-RES ovarian; -27.2% (active) in the assay on T-47D breast; 56.9% in the assay with BT-549 breast. Besides, the growth in the assay with MDA-MB-435 melanoma is -91.2% (active); in the assay on SW-620 colon it was -60.5% (active); in the assay with MCF7 breast, -75.9% (active); in the assay with HCT-116 colon, -70.8% (active); with HCC-2998 colon, -90.9% (active); with KM12 colon, -79.1% (active).
With `CCNC(=O)Oc1ccc(/C(=C(\C)c2ccccc2)c2ccc(OCCCN(C)C)cc2)cc1`, the growth is 10.2% in the assay with SR leukemia; 66.6% in the assay with RPMI-8226 leukemia; 86.5% in the assay on OVCAR-8 ovarian; 81.4% with OVCAR-5 ovarian; 84.4% in the assay with OVCAR-4 ovarian; 80.7% in the assay on SK-OV-3 ovarian. The growth with IGROV1 ovarian is 87.5%; in the assay on OVCAR-3 ovarian it was 85.3%; in the assay with HS 578T breast, 57%; with NCI/ADR-RES ovarian, 81.6%; in the assay on T-47D breast it was 45.6%; in the assay on BT-549 breast, 70.7%. Further, the growth was 69.6% in the assay on MDA-MB-435 melanoma; 94.5% in the assay with SW-620 colon; 27% in the assay on MCF7 breast; 48.8% in the assay with HCT-116 colon; 67.9% in the assay on HCC-2998 colon; 65.8% in the assay on KM12 colon.
